Active and inactive are the calls of the source.

For 14 molecules, composite z-score and z-score results are on record in PubChem BioAssay.

Assay [1] concerns Plasmodium falciparum Sir2 (PF13_0152, Sir2A). In words: Plasmodium falciparum Sir2A binding compounds – biochemical, small-molecule microarray, 635 nm fluorescence, primary screen (AID 1098).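 Further: score merges spot fluorescence intensity with its signal-to-noise ratio.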 The note with it: fluorescence 635 nm, higher = more signal.
The nature of assay [2]: probe aDKK1 binding to arrayed compounds – biochemical, biotinylated probe, 635/667 nm fluorescence, primary screen (AID 1099).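 Further: score merges 667nm spot fluorescence with signal to noise across triplicate slides; reference of the scale not given here.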 Particulars: small-molecule microarray, higher = more signal.
Assay [3] can be described thus: probe aCHRDL2 binding to arrayed compounds – biochemical, biotinylated probe, 635/667 nm fluorescence, primary screen (AID 1100). The note with it: small-molecule microarray, higher = more signal.
Assay [4] is described as follows: change in splice reporter luminescence, either direction, cell-based, HEK293, spliceosome inhibition project, primary screen (AID 1101).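 Further: HEK293 cells carrying a splicing-competent luciferase reporter gene; test concentration not given here.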 The note with it: HEK293 splicing luciferase reporter, 24 h, higher = more signal, called active from +8 up or from −8 down. On the technique in general: A reporter such as luciferase makes a cellular process visible.
Assay [5] concerns the target Fibroblast growth factor 10 (Homo sapiens) (UniProt O15520). In words: compounds binding fibroblast growth factor 10 – biochemical, small-molecule microarray, 635 nm fluorescence, primary screen (AID 1102). The note with it: FGF10 binding, fluorescence 635 nm, higher = more signal.
Assay [6] deals with glycogen synthase kinase-3 (GSK3A per assay name; protocol says GSK3B). In words: compounds binding glycogen synthase kinase-3 – biochemical, small-molecule microarray, 635 nm fluorescence, GSK3A, primary screen (AID 1103). Further: the record names both GSK3A and GSK3B. The note with it: fluorescence 635 nm, higher = more signal.
In assay [7] the target is Epidermal growth factor receptor (Homo sapiens) (UniProt P00533). Nature of the assay: compounds binding epidermal growth factor receptor – biochemical, small-molecule microarray, 635 nm fluorescence, primary screen (AID 1104).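 Further: score merges 667 nm emission intensity with spot signal to noise over triplicate slides.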 The note with it: EGFR binding, higher = more signal.
Chain of Epidermal growth factor receptor (Homo sapiens) (P00533 whole entry, looked up): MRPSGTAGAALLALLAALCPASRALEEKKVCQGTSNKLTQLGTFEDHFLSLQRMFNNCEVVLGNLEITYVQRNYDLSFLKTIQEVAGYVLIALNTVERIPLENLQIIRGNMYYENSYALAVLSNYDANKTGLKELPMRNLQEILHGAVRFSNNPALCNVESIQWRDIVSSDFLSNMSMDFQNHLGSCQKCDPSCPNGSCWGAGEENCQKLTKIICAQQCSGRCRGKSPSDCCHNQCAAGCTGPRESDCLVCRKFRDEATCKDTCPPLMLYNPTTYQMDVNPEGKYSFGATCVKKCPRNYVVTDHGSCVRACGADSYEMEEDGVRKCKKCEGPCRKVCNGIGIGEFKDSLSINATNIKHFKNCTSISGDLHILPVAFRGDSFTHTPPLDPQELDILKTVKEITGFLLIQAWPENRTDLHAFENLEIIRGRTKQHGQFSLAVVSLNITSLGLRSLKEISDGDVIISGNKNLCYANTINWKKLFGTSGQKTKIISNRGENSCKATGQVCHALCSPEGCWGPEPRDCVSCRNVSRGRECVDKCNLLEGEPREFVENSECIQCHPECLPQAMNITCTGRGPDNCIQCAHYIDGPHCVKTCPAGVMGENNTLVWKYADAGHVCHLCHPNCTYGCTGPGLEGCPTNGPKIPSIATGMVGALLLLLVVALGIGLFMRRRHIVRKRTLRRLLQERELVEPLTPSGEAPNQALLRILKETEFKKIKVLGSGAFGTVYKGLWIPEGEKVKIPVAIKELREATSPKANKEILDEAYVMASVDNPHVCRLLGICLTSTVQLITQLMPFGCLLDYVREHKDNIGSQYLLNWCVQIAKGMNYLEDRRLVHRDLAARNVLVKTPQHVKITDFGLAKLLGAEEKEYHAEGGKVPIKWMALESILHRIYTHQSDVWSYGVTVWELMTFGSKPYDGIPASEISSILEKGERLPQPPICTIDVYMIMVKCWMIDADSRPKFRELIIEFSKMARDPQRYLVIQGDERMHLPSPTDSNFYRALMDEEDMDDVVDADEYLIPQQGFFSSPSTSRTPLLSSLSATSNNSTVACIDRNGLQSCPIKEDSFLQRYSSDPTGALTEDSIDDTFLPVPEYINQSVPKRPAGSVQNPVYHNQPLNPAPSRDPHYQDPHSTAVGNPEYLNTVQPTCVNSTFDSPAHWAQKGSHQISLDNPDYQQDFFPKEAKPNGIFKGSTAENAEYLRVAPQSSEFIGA
The target in assay [8] is Follistatin-related protein 3 (Homo sapiens) (UniProt O95633). Nature of the assay: compounds binding follistatin-related protein 3 – biochemical, small-molecule microarray, 635 nm fluorescence, primary screen (AID 1105).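 Further: score merges emission near 667 nm and signal to noise per printed spot across three slides.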 Particulars: FSTL3 binding, higher = more signal.
Chain of Follistatin-related protein 3 (Homo sapiens) (O95633 whole entry, looked up): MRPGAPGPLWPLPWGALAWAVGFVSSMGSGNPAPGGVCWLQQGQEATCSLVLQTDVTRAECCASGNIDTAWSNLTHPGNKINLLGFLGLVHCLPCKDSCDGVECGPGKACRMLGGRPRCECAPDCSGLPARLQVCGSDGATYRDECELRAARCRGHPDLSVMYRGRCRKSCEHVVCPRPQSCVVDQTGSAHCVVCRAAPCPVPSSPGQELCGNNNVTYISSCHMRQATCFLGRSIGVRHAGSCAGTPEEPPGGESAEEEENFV
Assay [9] deals with Dickkopf-related protein 1 (Homo sapiens) (UniProt O94907). Nature of the assay: small molecules binding DKK1 protein – biochemical, small-molecule microarray, 635 nm fluorescence scan, primary screen (AID 1106).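 Further: score merges emission near 667 nm with signal to noise over three replicate slides.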 The note with it: higher = more signal.
Chain of Dickkopf-related protein 1 (Homo sapiens) (O94907 whole entry, looked up): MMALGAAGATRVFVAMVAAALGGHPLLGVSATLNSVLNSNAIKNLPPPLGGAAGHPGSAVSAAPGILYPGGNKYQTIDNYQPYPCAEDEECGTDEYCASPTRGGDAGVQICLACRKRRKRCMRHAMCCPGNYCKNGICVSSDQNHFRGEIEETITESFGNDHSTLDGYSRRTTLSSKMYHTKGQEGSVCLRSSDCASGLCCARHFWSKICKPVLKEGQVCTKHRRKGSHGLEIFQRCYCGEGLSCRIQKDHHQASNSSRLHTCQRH
The test system of assay [10] is Inhibin beta A chain (activin A). In words: small molecules binding activin A – biochemical, small-molecule microarray, 635 nm fluorescence scan, primary screen (AID 1107).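 Further: mouse activin A protein probed at 4.33 µg/mL on printed slides; score merges bound-protein fluorescence near 667 nm with spot signal-to-noise.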 Particulars: INHBA, higher = more signal.

Chain of Fibroblast growth factor 10 (Homo sapiens) (O15520 whole entry, looked up): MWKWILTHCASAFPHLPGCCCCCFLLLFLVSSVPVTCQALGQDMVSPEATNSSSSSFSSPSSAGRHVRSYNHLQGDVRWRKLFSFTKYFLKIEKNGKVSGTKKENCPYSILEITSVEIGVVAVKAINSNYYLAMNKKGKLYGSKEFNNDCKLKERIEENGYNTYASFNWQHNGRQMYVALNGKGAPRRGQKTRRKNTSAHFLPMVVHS

`CO[C@H]1O[C@H](CO)[C@@H](OC(=O)Nc2cccc(F)c2)[C@H](OC(=O)Nc2ccc3c(c2)OCO3)[C@@H]1OC(=O)Nc1ccc2c(c1)OCO2`: the composite z-score in [1] amounted to 1.13; in [2] it was 0.359; in [3], 0.558; in assay [5], 1; in assay [6], 1.2; in [7] it was 0.0595. In addition, the composite z-score was found to be 1.37 in assay [8], 0.229 in assay [9] and 0.663 in assay [10]. The z-score in [4] is -1.13 (inactive).
For `C=CCC(OC(C)=O)[C@@H]1[C@@H](N(Cc2cccc3ccccc23)C(=O)c2ccc(C)cc2)c2cc(OCCCO)ccc2N1C(=O)Cc1ccc2ccccc2c1` (stereo not given in full), the composite z-score in assay [1] is -0.542; in [2], 0.0891; in [3] it was 0.135; in assay [5], -0.123; in assay [6] it was -0.0662; in [7] it was 0.13. The composite z-score in assay [8] was -0.345; in assay [9], 0.248; in [10] it was 1.34. For the same molecule, in assay [4], the z-score was -1.86 (inactive).
As for `C=CCOC(=O)[C@H]1[C@@H]2C(=O)O[C@@H](c3ccccc3)[C@@H](c3ccccc3)N2[C@@H](c2ccc(OCCOC(=O)[C@@H]3C[C@@H]4C(=O)N[C@@H](Cc5ccccc5)C(=O)N4[C@@H]3c3ccc(O)cc3)cc2)[C@]12C(=O)Nc1ccc(I)cc12`, the composite z-score in [1] was 1.5; in [2], -0.188; in [3] it was -0.381; in [5], 1.31; in [6] it was 0.606; in [7] it was 0.654. For the same molecule, the composite z-score in [8] came to 1.24; in assay [9], 0.825; in [10], 0.684. Moreover, the z-score in [4] is -0.461 (inactive).
On to `C=C(C(=O)CC[C@@H](OC(=O)c1cccnc1)c1cccc(OCCO)c1)C(C)C`, for which the composite z-score is 1.32 in assay [1]; 0.28 in [2]; 0.0064 in [3]; 0.959 in [5]; -0.521 in assay [6]; 0.111 in [7]. The composite z-score in assay [8] is 0.343; in assay [9], 0.109; in assay [10] it was 0.867. The z-score in assay [4] was 3.07 (inactive).
With `COCCOC(=O)N1C(=O)[C@@]2(c3cc(C#CCNC(N)=O)ccc31)[C@H](c1ccc(O)cc1)N1[C@H](c3ccccc3)[C@H](c3ccccc3)OC(=O)[C@H]1[C@@H]2C(=O)N1CCc2cc(OC)c(OC)cc2C1`, the composite z-score in assay [1] is 0.391; in assay [2], 0.206; in [3] it was 0.493; in [5], 1.19; in assay [6] it was -0.447; in assay [7], 0.292. For the same molecule, the composite z-score came to 1.2 in assay [8], 0.372 in assay [9] and 0.899 in assay [10]. In addition, in assay [4], the z-score was -1.41 (inactive).
In the case of `C=CCNC(=O)[C@@H]1[C@H]2C(=O)O[C@H](c3ccccc3)[C@H](c3ccccc3)N2[C@H](c2ccc(OCCO)cc2)[C@@]12C(=O)Nc1ccc(C#CCNC(N)=O)cc12`, the composite z-score is 1.05 in assay [1]; -0.123 in assay [2]; 0.584 in assay [3]; -0.385 in assay [5]; -0.402 in [6]; -1.13 in assay [7]. Also, the results for the composite z-score in assay [8], in assay [9] and in assay [10] were 0.16, -0.456 and 1.31, respectively. Besides, the z-score in assay [4] is -0.0958 (inactive).
As for `O=C(N1CCOCC1)[C@]1(CCS(=O)(=O)c2ccccc2)N=C(c2ccc(OCCCO)cc2)O[C@@H]1c1ccccc1`, the composite z-score in [1] is 1.5; in assay [2], 1.18; in assay [3], 1.37; in assay [5], 0.59; in assay [6] it was 0.7; in assay [7] it was -0.113. In addition, the composite z-score was 0.488 in assay [8], -0.753 in [9] and 0.599 in assay [10]. For the same molecule, the z-score in [4] was -1.04 (inactive).
For `COc1cccc(C)c1NC(=O)O[C@H]1[C@H](OC(=O)Nc2ccccc2-c2ccccc2)[C@@H](OC(=O)Nc2ccccc2-c2ccccc2)[C@@H](OC)O[C@@H]1CO`, the composite z-score in assay [1] came out at 1.3; in assay [2], 0.629; in assay [3], 0.573; in [5] it was 1.4; in assay [6], 1.1; in [7] it was 0.316. The composite z-score in assay [8] was determined as 1.43; in assay [9] it was 0.244; in [10], 0.601. The z-score in [4] was 0.152 (inactive).
`O=C/C=C/c1ccc(-c2ccccc2)cc1`: the composite z-score in assay [1] was -0.821; in assay [2] it was -0.241; in [3] it was 0.149; in assay [5] it was 0.141; in [6], -0.1; in assay [7] it was 0.005. In addition, the composite z-score is 0.0445 in [8], -0.14 in assay [9] and 1.1 in assay [10]. For the same molecule, in [4], the z-score was -1.04 (inactive).
As to `Cc1ccc(S[C@]2(C(=O)NCCN3CCOCC3)CC(=O)N(C(C)C)[C@@H]2c2ccc(CO)cc2I)cc1`, the composite z-score in [1] was 1.89; in assay [2] it was 0.713; in assay [3] it was 1.24; in assay [5] it was -0.477; in assay [6], -0.465; in [7], -1.19. For the same molecule, the composite z-score is -0.55 in assay [8], -0.908 in assay [9] and 0.968 in assay [10]. Also, the z-score in [4] is -1.48 (inactive).
In the case of `COc1ccc([Si](C)(C)[C@H]2[C@H](CC(=O)N(CCO)Cc3ccccc3)O[C@@]3(C(=O)N(Cc4cccc(N5CCCCC5=O)c4)c4ccccc43)[C@@H]2C)cc1`, the composite z-score was 0.535 in assay [1]; -0.147 in [2]; -0.13 in assay [3]; 0.114 in assay [5]; -0.0519 in [6]; -0.0805 in [7]. The composite z-score worked out at 0.436 in [8], 0.327 in assay [9] and 0.167 in assay [10]. Besides, the z-score in [4] is -2.32 (inactive).
With `CN(C)CCCCNC(=O)[C@H]1C[C@H]2C(=O)N[C@@H](CCCCN(C)C)C(=O)N2[C@H]1c1ccc(O)cc1`, the composite z-score is 1.12 in assay [1]; -0.265 in assay [2]; -0.508 in assay [3]; 0.174 in assay [5]; -0.0777 in assay [6]; 0.821 in assay [7]. For the same molecule, the composite z-score in assay [8] was 0.592; in assay [9], 1.16; in assay [10], -0.0636. Further, in assay [4], the z-score is -1.73 (inactive).
`CN1C(=O)C2C=CC(C(O)c3ccc(I)cc3)N(N(c3ccccc3)c3ccccc3)C2C1=O` (stereo not given): the composite z-score in assay [1] was 0.727; in assay [2], -0.0078; in assay [3], 0.914; in [5] it was -0.841; in [6] it was -0.487; in [7] it was -0.882. Further, the composite z-score in [8] was -0.309; in assay [9], -0.421; in assay [10], 1.32. Further, the z-score in assay [4] is 1.19 (inactive).
Take `C=CC[C@H](OC(=O)Nc1ccc(SC)cc1)c1ccc(O)c(F)c1`: the composite z-score in [1] was 0.983; in [2], -0.172; in assay [3], 0.277; in assay [5], -0.918; in [6], -0.786; in assay [7], -0.392. Further, the figures for the composite z-score in [8], in [9] and in assay [10] were -0.88, -1.17 and 0.536, respectively. In assay [4], the z-score was -0.354 (inactive).
